From PubChem
Sampled rows, rich in hits. Any-hit rate of the full collection: about 3.5%.
MITF primary = blocks human microphthalmia-associated transcription factor | AlphaScreen MITF homodimerization, bead proximity signal | inhibition, % at 2.6 µM | actives 0.91% (n = 650,000) | AID 1259374; in the data active means inhibition above about 50%;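 further: 0% = vehicle wells with protein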
GPR151 ag = activators of human GPR151; actives 1% (n = 650,000); AID 1508602; PathHunter beta-arrestin GPR151 cells, luminescence; activation, % at 11.2 µM; in the data active means activation above about 4.9%;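 further: 0% = median of compound wells and 100% = cells with positive control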
FBW7 activator = human FBW7 E3 ligase activation, primary screen | actives 0.13% (n = 650,000) | Q969H0 | AlphaScreen FBW7–phospho-cyclin E peptide binding, activator screen | AID 1259310 | normalized activity (activation), % at 26.1 µM; in the data active means normalized activity above about 1.9%;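 further: purified mutant Fbw7 with reduced substrate affinity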
TEAD-YAP inh = TEAD-YAP interaction inhibition | HEK-TIYL cells, TEAD-Gal4/YAP UAS-luciferase luminescence | inhibition, % at 9.12 µM | actives 1.4% (n = 640,000); in the data active means inhibition above about 32%;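 further: 0% = median of test compound wells and 100% = reference inhibitor wells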
GPR151 confirm = human GPR151 activation, confirmation screen. activation, % at 11.2 µM. GPR151 PathHunter beta-arrestin cells, luminescence, 90 min; % of EA-reagent control over plate median. 6,700 tested, under 10 active. shares compounds with GPR151 ag;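 active means mean percent activation across replicates above the confirmation screen cutoff of 4.91%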
GPR119 ag = GPR119 activation, counter-screen for GPR151 activators. GPR119 PathHunter beta-arrestin cells, luminescence, 90 min; 0 = compound-well median, 100 = enzyme-acceptor control. shares compounds with GPR151 ag. actives 0.3% (n = 6,700). activation, % at 11.2 µM;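 active means mean percent activation in the counterscreen above 29.09%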;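 further: counterscreen on off-target GPR119 to flag nonselective hits from the GPR151 activator screen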
Target sequence (Q8TDV5 whole entry, looked up): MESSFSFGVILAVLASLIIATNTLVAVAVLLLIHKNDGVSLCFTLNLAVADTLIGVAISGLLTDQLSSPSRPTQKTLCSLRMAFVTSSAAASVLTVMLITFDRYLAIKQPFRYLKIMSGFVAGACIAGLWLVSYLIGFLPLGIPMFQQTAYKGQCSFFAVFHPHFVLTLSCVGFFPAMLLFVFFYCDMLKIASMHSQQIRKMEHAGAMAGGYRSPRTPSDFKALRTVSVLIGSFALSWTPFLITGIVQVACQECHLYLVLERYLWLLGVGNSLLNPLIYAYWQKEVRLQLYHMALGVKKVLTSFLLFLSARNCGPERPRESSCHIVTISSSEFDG
* = called active by the depositor; nt = not tested or not shown; ! = not active in a repeat.

SMILES	MITF primary	GPR151 ag	FBW7 activator	TEAD-YAP inh	GPR151 confirm	GPR119 ag
CC(C)(C)NC(=O)NC(=O)COC(=O)Cn1cnc2ccccc2c1=O	4	6.8*	0	2	0	2
COC(=O)[C@@H]1CCCN1Cc1ccc2c(c1)CN(Cc1ccccc1)CCO2	-7	-1	0	-3	nt	nt
CCCCNC(C)C1COc2ccccc2O1 (stereo not given)	9	0	0	3	nt	nt
Cc1ccccc1C(=O)Nc1ccccc1NC(=O)Nc1cccs1	10	12*	0	-13	0	4
COc1cccc(C(=O)N(CC(=O)Nc2sc(C)c(C)c2C(N)=O)C2CCCCC2)c1	-3	1	0	7	nt	nt
COc1cc(/C=C2/C(=N)N3OC(C)=CC3=NC2=O)cc(Cl)c1OCc1ccccc1	0	0	0	6	nt	nt
COCCN1C(=O)C(O)=C(C(=O)c2ccc(C)o2)C1c1ccc(C(C)(C)C)cc1 (stereo not given)	-1	7.5*	0	7	0	-2
CC1(C)[C@@H](O)CC[C@]2(C)[C@H]3C(=O)C=C4[C@@H]5C[C@@](C)(C(=O)O)CC[C@]5(C)CC[C@@]4(C)[C@]3(C)CC[C@@H]12	-12	-1	0	9	nt	nt
CC(C)Cc1cn[nH]c1C1CCCN(C(=O)C2CCOC2)C1 (stereo not given)	-2	0	0	-8	nt	nt
O=C(CCN1C(=O)c2ccccc2S1(=O)=O)Nc1ccc(C(=O)O)cc1	-18	7.6*	0	-4	1	6
C=CCn1c(SC(C)C(=O)NC(N)=O)nnc1-c1ccc(C(C)(C)C)cc1 (stereo not given)	-7	8.2*	0	2	0	-3
N/N=C(\Cc1ccc2ccccc2n1)c1ccccc1	8	1	0	-53	nt	nt
CCSCCOC(=O)C1=C(C)NC2=C(C(=O)CC(c3cccs3)C2)C1c1ccc(C(F)(F)F)cc1 (stereo not given)	5	1	0	-1	nt	nt
CC(C)(C)C(=O)OCN1c2nonc2N(COC(=O)C(C)(C)C)c2nonc21	-9	7.9*	0	-1	0	0
COc1ccc(/C=C2/c3ccccc3-c3nc4ccccc4cc32)cc1OC	8	2	0	-11	nt	nt
COc1cccc(C(=O)N2CCN=C2SCc2ccccc2)c1	-9	2	0	-7	nt	nt
CCOc1cc(C2C(C(=O)N3CCCCC3)=C(C)NC3=C2C(=O)CCC3)cc(Br)c1OC (stereo not given)	5	4.9*	0	12	0	6
CCOC(=O)C(=CNc1ncccn1)C(=O)OCC	3	1	0	1	nt	nt
COCCCNC(=O)C(=O)Nc1ccc(Cl)cc1C	11	-1	0	-13	nt	nt
COC1=CC(=O)C[C@@H](C)[C@]12Oc1c(Cl)c(OC)cc(OC)c1C2=O	-7	5.4*!	0	43*!	0	2
O=[N+]([O-])c1cccc(C(c2nnnn2-c2cccc(Cl)c2)N2CCOCC2)c1 (stereo not given)	5	0	0	-2	nt	nt
O=C(CN1C(=O)NC(Cc2c[nH]c3ccccc23)C1=O)Nc1cccc(Cl)c1Cl (stereo not given)	3	0	0	8	nt	nt
O=C(Nc1cccc(Cl)c1)c1cccc([N+](=O)[O-])c1	-1	-1	0	8	nt	nt
CCOc1cc(-c2nc3sc4c(c3c(=O)[nH]2)CCCC4)ccc1OCCOc1ccccc1OC	12	0	0	7	nt	nt
CCOC(=O)c1cccc(NC(=O)[C@H](CCS(C)(=O)=O)N2Cc3ccccc3C2=O)c1	3	-1	1	1	nt	nt
SMILES	MITF primary	GPR151 ag	FBW7 activator	TEAD-YAP inh	GPR151 confirm	GPR119 ag
Cn1c2ccccc2n2c(=O)n(CC(=O)NCCCN3CCCC3=O)nc12	0	-1	1	8	nt	nt
C=CCOc1ccccc1C(c1c(C)[nH][nH]c1=O)c1c(C)[nH][nH]c1=O	7	9.5*	-1	5	0	-8
Cc1ccc(-c2nn(CO)c(=S)o2)cc1	12	1	0	-7	nt	nt
CCOc1cc(/C=C2/N=C(c3cccc(C)c3)OC2=O)ccc1OS(C)(=O)=O	9	13*	1	12	-1	-18
CCOC(=O)CSc1nnnn1-c1ccccc1F	6	-2	1	-1	nt	nt
COc1ccccc1CNC(=O)COc1ccc(Br)cc1Cl	11	12*	0	2	-1	-10
Cc1c(N=CN(C)C)cc([N+](=O)[O-])cc1[N+](=O)[O-]	0	0	0	13	nt	nt
Cc1cccc(-n2cc(-c3ccccc3)nc2SCC(=O)Nc2ccc(Cl)cc2)c1	11	6.3*	0	-8	0	2
CSc1cccc(NS(=O)(=O)c2ccc3c(c2)OCCN3C)c1	1	5.0*	0	19	0	6
CCCOC(=O)c1ccc(NC(=O)c2ccc(Cl)c(Cl)c2)cc1	4	1	0	-4	nt	nt
Cc1ccc(N2C(=O)CSC23C(=O)Nc2ccccc23)cc1Br (stereo not given)	-3	5.0*	-1	5	0	2
COc1ccccc1Nc1nc(Cl)cc(N)c1[N+](=O)[O-]	15	3	0	-2	nt	nt
CSc1cccc(NC(=O)C2C3C=CC4(O3)C2C(=O)N(CCC(C)C)C4C(=O)NC2CCCC(C)C2C)c1 (stereo not given)	-10	0	0	-6	nt	nt
COc1cccc(-c2ccc(OCCCc3ccccn3)nc2)c1	6	5.8*	0	-40	0	3
CC(=O)c1ccc(N2CCN(C(=O)Nc3cccc(F)c3)CC2)cc1	-12	11*	0	-10	0	-3
O=C(CS(=O)(=O)c1ccccc1)NCc1ccc2c(c1)OCO2	8	5.1*	0	-3	1	14
O=C(N/N=C/c1ccc(C(=O)O)cc1)C(=O)Nc1cccc(Br)c1	1	9.3*	0	6	0	0
COc1cc(C(=O)Nc2cc(C(=O)N3CCN(c4ccccc4)CC3)ccc2N2CC3CC(C2)c2cccc(=O)n2C3)cc(OC)c1OC (stereo not given)	12	5.5*	0	6	-1	3
CC(=O)N1C(=O)/C(=C2\SC(=S)N(c3ccccc3F)C2=O)c2ccccc21	-3	0	0	0	nt	nt
COc1ccc(NC(=O)c2sc3nc4c(cc3c2N)C(=O)CCC4)cc1	5	10*	0	5	1	12
Cc1ccc(CCNS(=O)(=O)c2ccc3c(c2)OCCN3C)cc1	2	5.4*	0	7	2	4
CCOC(=O)c1c(NC(=S)NC(=O)N(C)C)sc(C)c1-c1cccs1	1	5.1*	0	0	1	7
COc1ccc(NC(=O)C2=C(C)Nc3ncnn3C2c2ccc(OC)cc2)cc1 (stereo not given)	22	0	0	2	nt	nt
Cc1ccc(CNC(=O)C(C)SCc2ccccc2)cc1 (stereo not given)	-7	8.1*	0	-2	0	12
CCn1c(SCC(=O)NC(=O)Nc2ccc3c(c2)OCCO3)nnc1-c1cccs1	-1	0	0	-4	nt	nt
CSC1=C(C#N)C(c2ccc3c(c2)OCO3)CC(=O)N1 (stereo not given)	-2	5.1*	0	-2	0	2
COc1cc(C2/C(=C(/O)c3ccc(C)cc3)C(=O)C(=O)N2Cc2cccnc2)ccc1O (stereo not given)	4	1	0	-3	nt	nt
Cc1nn(C)c(C)c1-c1nc(C(=O)NC2CCN(Cc3ccccc3)CC2)cs1	8	8.7*	0	-16	0	-7
